Source: PubChem BioAssay
TGFb SMAD3 inh – blocks TGF-b signaling | HepG2 CAGA-GFP TGF-b/SMAD3 reporter, GFP fluorescence, 18 h; TGF-beta stimulated, 500 pg/mL final | Potency, µM (doses to about 46.1 µM), hits mostly inhibitors | hit rate 1.2% among 410,000 | AID 588855; further: nearly all actives have a fitted effect of over 65% in size
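Read-out: total well GFP (ex488/em500-530) summed from mean per-cell fluorescence. Cells: HEPG2 CAGA-GFP, 1% FBS DMEM, 18 h at 37 degrees C with 500 pg/mL final TGF-beta. Unstimulated wells served as the full-inhibition control; stimulated DMSO wells = 0%.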
ATXN2 expr inh – reduces ATXN2 reporter expression in HEK-293 cells; HEK-293 ATXN2-luciferase reporter, luminescence, 24 h; Potency, µM (top dose mostly 57 µM), usual class: inhibitors; hit rate 0.72% among 360,000; further: nearly all actives have a fitted effect of over 55% in size
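qHTS (up to 57 uM final) was run with 24 h compound exposure of reporter cells at 37 °C. Each well was multiplexed: SteadyGlo luminescence measured ATXN2-luciferase expression after a fluorogenic Gly-Phe-AFC viability readout (25 uM final).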
Six1-Eya2 blk – inhibitors of human Six1/Eya2 interaction; activity change, % (no concentration beside the values); Q15475+O00167; hit rate 0.56% among 360,000; AlphaScreen GST-Six1/His-Eya2 binding, biochemical; active compounds read low; in the data active means activity change below about -65%; inconclusive means mostly about -30% to -63%
Target sequence (O00167 whole entry, looked up): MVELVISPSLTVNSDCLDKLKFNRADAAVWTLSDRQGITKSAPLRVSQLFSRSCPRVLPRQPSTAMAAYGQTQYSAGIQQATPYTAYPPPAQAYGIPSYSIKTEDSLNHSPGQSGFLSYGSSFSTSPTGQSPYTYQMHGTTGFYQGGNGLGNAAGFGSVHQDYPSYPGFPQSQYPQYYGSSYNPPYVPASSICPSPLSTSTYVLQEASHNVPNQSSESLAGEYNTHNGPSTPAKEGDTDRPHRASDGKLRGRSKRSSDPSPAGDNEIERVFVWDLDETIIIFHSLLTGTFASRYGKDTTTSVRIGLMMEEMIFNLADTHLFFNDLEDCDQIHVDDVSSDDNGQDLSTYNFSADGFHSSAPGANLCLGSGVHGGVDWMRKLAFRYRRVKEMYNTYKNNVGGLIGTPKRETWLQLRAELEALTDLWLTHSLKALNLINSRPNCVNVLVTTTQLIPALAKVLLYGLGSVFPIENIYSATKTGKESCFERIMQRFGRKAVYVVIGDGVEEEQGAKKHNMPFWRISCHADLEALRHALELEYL
Target sequence (Q15475 whole entry, looked up): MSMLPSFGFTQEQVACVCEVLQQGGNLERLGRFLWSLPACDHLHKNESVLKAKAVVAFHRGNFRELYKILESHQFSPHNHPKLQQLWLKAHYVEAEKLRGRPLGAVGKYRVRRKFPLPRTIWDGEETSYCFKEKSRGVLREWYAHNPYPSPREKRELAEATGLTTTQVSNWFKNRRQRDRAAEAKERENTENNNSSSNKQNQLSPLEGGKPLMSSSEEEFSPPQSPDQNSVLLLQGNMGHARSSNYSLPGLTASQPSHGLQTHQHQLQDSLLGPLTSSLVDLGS
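Six1/Eya2 binding was read as AlphaScreen signal after compounds were pinned into GST-Six1 plus His-tagged Eya2 (5X stock 250/500 nM) in pH 8.0 Tris/NaCl/TCEP buffer, beads added, then incubated 1 h, 37 C, dark.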
CtBP-E1A blk – inhibitors of CtBP/E1A interaction; AlphaScreen GST-E1A/His-CtBP binding, 1536-well; active compounds read low; activity change, % (concentration not given with the values); hit rate 0.49% among 340,000; in the data active means activity change below about -65%; inconclusive means mostly about -30% to -63%
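Homogeneous bead-based format: GST-tagged E1A captured on glutathione donor beads, His-tagged CtBP on nickel acceptor beads; compounds precede bead addition by 2 h at 37 °C.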
HepG2 tox – kills HepG2 cells in TGF-b inhibitor counter-screen; HepG2 CAGA-GFP viability, ATP luminescence, 18 h; Potency, µM (titrated, usually from 46.1 µM), most hits filed as cytotoxic; hit rate 0.76% among 410,000; AID 588856
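CellTiter-Glo luminescence gave cytotoxicity after 18 hours at 37 degrees C. The cells were HepG2 CAGA-GFP in 1% FBS DMEM, stimulated with 500 pg/mL TGF-beta after compound addition. %Activity was normalised to no-cell wells (complete cell-killing) and DMSO (no toxicity), and curves were fitted and classified.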
ATXN viability – reduces viability in counter-screen for ATXN expression inhibitors | S2 cells (HEK-293 line with an ATXN2-luciferase reporter) viability, CellTiter-Fluor protease fluorescence, 24 h | AID 651635 | hit rate 0.49% among 400,000 | Potency, µM (top dose mostly 56.7 µM), most hits filed as cytotoxic; further: nearly all actives have a fitted effect of over 40% in size
Each line names hits and unclear results; the compound was inactive in the other large screens; ! = not active in a repeat. In the library only some 2.8% were active in any assay of this set; here they are far more common. Unless noted, the call rests on the fitted dose curve; in most records, active means well fitted curve in the direction sought with a large enough effect; inconclusive means small, poorly fitted or top-dose-only effect, or another doubt; inactive means no such curve, though single readings can be large; an effect the other way counts as inactive or inconclusive.

COc1ccc(Cl)cc1C(Nc1cccnc1)c1ccc2cccnc2c1O (configuration not stated)	TGFb SMAD3 inh inconclusive, ATXN2 expr inh inconclusive, Six1-Eya2 blk inconclusive, CtBP-E1A blk -67
CCCCC(=O)NC(c1ccccc1Cl)c1ccc2cccnc2c1O (configuration not stated)	TGFb SMAD3 inh inconclusive, ATXN2 expr inh 2.8µM, Six1-Eya2 blk -67, CtBP-E1A blk inconclusive, ATXN viability inconclusive
CC(=O)NC(c1cc(Cl)c2cccnc2c1O)C(C)C (configuration not stated)	TGFb SMAD3 inh 6.3µM, ATXN2 expr inh 5.6µM, ATXN viability 5µM (no result: Six1-Eya2 blk, CtBP-E1A blk)
CCC(C)Sc1ccc(-c2nc3ccccn3c2NCc2ccccc2)cc1OC (configuration not stated)	TGFb SMAD3 inh 12.6µM, ATXN2 expr inh inconclusive, ATXN viability inconclusive
Oc1ccccc1C=NNC(=S)Nc1ccc(F)cc1	ATXN2 expr inh inconclusive, Six1-Eya2 blk -76, CtBP-E1A blk -92
CC(C)CC(=O)NC(Nc1ccc([N+](=O)[O-])cc1)C(Cl)(Cl)Cl (configuration not stated)	TGFb SMAD3 inh 16µM
O=C(CCN1CCCCC1)c1ccc2c(c1)OCCO2	TGFb SMAD3 inh inconclusive
Cc1ccc(CN2CCc3nnc(C(C)NC(=O)c4cc(F)ccc4F)n3CC2)o1 (configuration not stated)	none (no result: TGFb SMAD3 inh, ATXN2 expr inh, Six1-Eya2 blk, CtBP-E1A blk, HepG2 tox)
CNc1cccc2c1C(=O)c1ccccc1C2=O	Six1-Eya2 blk -87
CCCCCCCCCS(=O)(=O)N/N=C/c1cccc([N+](=O)[O-])c1	TGFb SMAD3 inh inconclusive
Cc1cc(=O)[nH]c(N=N/C(=N/Nc2ccccc2C)c2ccccc2)n1	ATXN2 expr inh 2.5µM, ATXN viability inconclusive
CCCCC(=O)NC(c1ccc(C(C)C)cc1)c1ccc2cccnc2c1O (configuration not stated)	TGFb SMAD3 inh inconclusive
COc1cc(CNc2ccc3[nH]c(=O)[nH]c3c2)cc(Cl)c1OCc1ccccc1F	ATXN viability inconclusive (no result: Six1-Eya2 blk, CtBP-E1A blk)
Cc1nc2c([nH]1)CCN(C(=O)c1ccc(NC(=O)c3ccccc3-c3ccccc3)cc1)c1ccccc1-2	none (no result: TGFb SMAD3 inh, Six1-Eya2 blk, CtBP-E1A blk, HepG2 tox, ATXN viability)
CCOC(=O)c1ccc(N2C(=O)c3n[nH]c(-c4cccs4)c3C2c2cccc(OC)c2)cc1 (configuration not stated)	TGFb SMAD3 inh 1.78µM, ATXN2 expr inh inconclusive, ATXN viability inconclusive (no result: Six1-Eya2 blk, CtBP-E1A blk)
Cc1ccc2nc(N(CCCN(C)C)C(=O)c3ccc(Br)s3)sc2c1	TGFb SMAD3 inh inconclusive, ATXN2 expr inh inconclusive, HepG2 tox 12.6µM!, ATXN viability 22.4µM!
CCOc1ccc(N2C(=O)c3n[nH]c(-c4cccs4)c3C2c2cccc(F)c2)cc1 (configuration not stated)	TGFb SMAD3 inh inconclusive, ATXN2 expr inh inconclusive, HepG2 tox 11.2µM (no result: Six1-Eya2 blk, CtBP-E1A blk, ATXN viability)
C/C(=N\NC(=O)c1c[nH]c2ccccc12)c1ccco1	Six1-Eya2 blk inconclusive, CtBP-E1A blk inconclusive
CCOc1ccc(-n2cc(C(=O)N3CCC(C)CC3)c3cc(OC)c(OC)cc3c2=O)cc1	TGFb SMAD3 inh 12.6µM
CCN1CCCC1CNC(=O)c1cc2c(-c3cccc(OC)c3)nn(C)c2s1 (configuration not stated)	ATXN viability inconclusive
[O-][n+]1c2ccccc2cc2ccccc21	TGFb SMAD3 inh 11µM, ATXN2 expr inh inconclusive
Cc1ccc(/C=N/Nc2cc(C)nc(NCc3ccccc3)n2)cc1	TGFb SMAD3 inh inconclusive, HepG2 tox 13µM
Oc1ccccc1-c1nc2c3ccccc3c3ccccc3c2[nH]1	TGFb SMAD3 inh 15.8µM, ATXN2 expr inh inconclusive
Cc1ccc(-c2nc3sc(C(N)=O)c(N)c3c3c2CCCC3)cc1	TGFb SMAD3 inh inconclusive
COc1cc(OC)cc(C(=O)Oc2c(Sc3ccccc3)c(C)nn2C(C)(C)C)c1	TGFb SMAD3 inh inconclusive (no result: Six1-Eya2 blk, CtBP-E1A blk)
CN(C)c1ccc(C2=Cc3ccccc3C2)cc1	TGFb SMAD3 inh inconclusive (no result: ATXN2 expr inh, Six1-Eya2 blk, CtBP-E1A blk, ATXN viability)
CCCCOc1c(Cl)cc(C(=O)N(Cc2ccc(C)o2)C2CCS(=O)(=O)C2)cc1Cl (configuration not stated)	TGFb SMAD3 inh inconclusive, ATXN viability inconclusive (no result: Six1-Eya2 blk, CtBP-E1A blk)
CC(C)Oc1ccc(F)cc1-c1cc(C(=O)NCc2ccc(C(F)(F)F)cc2)[nH]n1	TGFb SMAD3 inh inconclusive, ATXN viability inconclusive
COc1ccc(CN2C[C@H](Sc3nc4ccccc4[nH]3)C[C@H]2C(=O)N(C)C)c2ccccc12	none (no result: TGFb SMAD3 inh, ATXN2 expr inh, Six1-Eya2 blk, CtBP-E1A blk, HepG2 tox)
